Inconclusive results are not listed. Activity calls are given as the source filed them. Unless noted, no stated cut-off is given here; in the data, active means inhibition above about 80%; inactive means the rest.

The target of test [1] is Mitogen-activated protein kinase 7 (Homo sapiens) (UniProt Q13164). Put plainly: Gal4-ERK5 driven luciferase induction – cell-based, HTS, primary screen (AID 1508626;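 active means luciferase signal above three times the same-plate solvent-only control wells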;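 further: luciferase driven by Gal4-ERK5 fusion binding five Gal4 sites before minimal TATA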). The settings on record: HeLa Gal4-ERK5 transactivation, 18 h, at 5 µM, stronger effect = higher value.
Test [2] is described as follows: galactose survival enhancers in mitochondrial complex I cybrids – cell-based, galactose medium, ATP luminescence, primary screen (AID 1645843;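 active means z-score of at least 1.8 in each of two replicates, scored against plate mean and spread of sample wells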;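 further: positive z means more ATP and so rescue of galactose-driven cybrid death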). Conditions: complex I mutant cybrid cells, 72 h, stronger effect = higher value.
Test [3] in a line: viability loss in pontine glioma line – cell-based, JHH-DIPG-1, MIPE4.0, CellTiter-Glo, qHTS, dose response (AID 1347062; cut-off not given, nearly all actives have AC50 up to about 27 µM;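 on AC50: cells exposed to compound for two days before readout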). The settings on record: JHH-DIPG-1 viability, CellTiter-Glo ATP luminescence. For orientation: ATP-based viability assays read luminescence as a measure of living cells.
Test [4] in a line: growth inhibition of DIPG cells – cell-based, MIPE4.0 library, CellTiter-Glo luminescence, qHTS (AID 1347066; cut-off not given, nearly all actives have AC50 up to about 30 µM;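 further: cells exposed to compound for 48 hours before readout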). Conditions: SU-DIPG-VI viability, CellTiter-Glo ATP luminescence.
For test [5], the target named is ATP-dependent translocase ABCB1 (Homo sapiens) (UniProt P08183). As to the kind of experiment: P-glycoprotein substrate transport blockade – cell-based (AID 377; in the data active means fluorescence slope change above about 50%). The settings on record: MDR1-expressing cells, fluorescent substrate accumulation slope; stronger effect = higher value; concentration not given here.
A short description of test [6]: viability loss in pontine glioma line – cell-based, SU-DIPG-IV, MIPE4.0, CellTiter-Glo, qHTS, dose response (AID 1347063; cut-off not given, nearly all actives have AC50 up to about 30 µM;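 further: compound exposure lasted 48 hours before the viability readout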). Conditions: CellTiter-Glo ATP luminescence.
Test [7] in a line: viability loss in pontine glioma line – cell-based, SU-DIPG-XIII, MIPE5.0, CellTiter-Glo, qHTS, dose response (AID 1347064; cut-off not given, nearly all actives have AC50 up to about 23 µM;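 on AC50: cells exposed to compound for 48 hours before the viability read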). Conditions: CellTiter-Glo ATP luminescence.
The nature of test [8]: viability loss in pontine glioma line – cell-based, SU-DIPG-XXV, MIPE5.0, CellTiter-Glo, qHTS, dose response (AID 1347065; cut-off not given, nearly all actives have AC50 up to about 26 µM;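 further: cells exposed to compound for 48 hours before ATP readout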). Conditions: CellTiter-Glo ATP luminescence.
Test [9] in a line: JHH-DIPG-1 glioma cell viability, MIPE5.0 library, CellTiter-Glo luminescence, qHTS (AID 1347067; cut-off not given, nearly all actives have AC50 up to about 26 µM;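 further: cells exposed to compound for 48 hours before readout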). Conditions: JHH-DIPG-1 glioma viability, CellTiter-Glo ATP luminescence.
Test [10] in a line: growth inhibition of DIPG cells – cell-based, MIPE5.0 library, qHTS (AID 1347068; cut-off not given, nearly all actives have IC50 up to about 30 µM;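 on IC50: cells exposed to compound for 48 hours before viability readout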). The settings on record: SU-DIPG-XXV viability.
Test [11] in a line: growth inhibition, single agents and combos, LFS_MB_1R, cell-based, cisplatin or BGB combos, synergistic combos for chromothripsis tumors (AID 1671452).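 Further: cells exposed for 96 hours before readout.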 The settings on record: LFS_MB_1R medulloblastoma cells, stronger effect = higher value.
Test [12] in a line: growth inhibition, single agents and combos, CRL2098, cell-based, BGB or cisplatin IC20 combos, synergistic combos for chromothripsis tumors (AID 1671454).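 Further: cells exposed for 96 h before readout; 0% = vehicle DMSO and 100% = killing by high DMSO.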 The settings on record: CRL2098 osteosarcoma cells, drug combinations, stronger effect = higher value.
Test [13] in a line: growth inhibition, single agents and combos, HD-MB03, cell-based, BGB or cisplatin IC20 combos, synergistic combos for chromothripsis tumors (AID 1671455; in the data active means inhibition above about 83%;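 further: 0% = vehicle DMSO and 100% = high DMSO as cytotoxic control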). The settings on record: HD-MB03 medulloblastoma cells, stronger effect = higher value.
A short description of test [14]: growth inhibition, single agents and combos, UWB1.289, cell-based, BGB or cisplatin combos, synergistic combos for chromothripsis tumors (AID 1671456).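 Further: cells exposed to compound for four days; 0% = vehicle DMSO and 100% = killing by high DMSO.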 The settings on record: UWB1.289 ovarian carcinoma cells, stronger effect = higher value.
Test [15] can be described thus: growth inhibition, single agents and combos, LFS_MB_2R, cell-based, cisplatin combos, synergistic combos for chromothripsis tumors (AID 1671457).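 Further: cells exposed to compound for four days before readout.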 Conditions: LFS_MB_2R medulloblastoma cells, stronger effect = higher value.
A short description of test [16]: UWB1.289_BRCA1 ovarian cancer growth, cell-based, BGB or cisplatin combinations (AID 1671459). The settings on record: UWB1.289 BRCA1 ovarian carcinoma, drug combinations, stronger effect = higher value.
Test [17] can be described thus: drug combination toxicity in non-malignant astrocytes – cell-based, BGB or cisplatin IC20 combos, cytotoxicity control for chromothriptic childhood tumor combination screen (AID 1671460).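 Further: cells exposed to compounds for 96 hours before viability readout; 0% = vehicle and 100% = killing control.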 Conditions: Human astrocytes, viability inhibition, drug combinations, at 0.5 µM, stronger effect = higher value.
Test [18] is described as follows: BT084 cell growth, single and combined drugs, ICGC_MB145, cisplatin and BGB IC40 combos (AID 1671461).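 Further: cells exposed to drugs for 96 hours; 0% = vehicle DMSO and 100% = high DMSO full killing control.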 Conditions: BT084 medulloblastoma cells, drug combinations, stronger effect = higher value.
The nature of test [19]: RCMB18 cell growth, single agent and combined, cisplatin and BGB IC40 combos (AID 1671462).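 Further: cells exposed to compound for four days.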 Conditions: RCMB18 medulloblastoma cells, stronger effect = higher value.
Test [20] can be described thus: CRL1545 cell growth, single agent and combined, cisplatin and BGB IC20 combos (AID 1671464).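 Further: cells exposed to compound for 96 hours before readout; 0% = vehicle DMSO and 100% = high DMSO killing control.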 The settings on record: CRL1545 osteosarcoma cells, stronger effect = higher value.
[21] abbreviates: measured here: combination with cisplatin, at 0.5 µM.
Setting [22] is: measured here: combination with cisplatin, at 5 µM.

Mitogen-activated protein kinase 7 (Homo sapiens), sequence (Q13164 whole entry, looked up, the tested form may be a part): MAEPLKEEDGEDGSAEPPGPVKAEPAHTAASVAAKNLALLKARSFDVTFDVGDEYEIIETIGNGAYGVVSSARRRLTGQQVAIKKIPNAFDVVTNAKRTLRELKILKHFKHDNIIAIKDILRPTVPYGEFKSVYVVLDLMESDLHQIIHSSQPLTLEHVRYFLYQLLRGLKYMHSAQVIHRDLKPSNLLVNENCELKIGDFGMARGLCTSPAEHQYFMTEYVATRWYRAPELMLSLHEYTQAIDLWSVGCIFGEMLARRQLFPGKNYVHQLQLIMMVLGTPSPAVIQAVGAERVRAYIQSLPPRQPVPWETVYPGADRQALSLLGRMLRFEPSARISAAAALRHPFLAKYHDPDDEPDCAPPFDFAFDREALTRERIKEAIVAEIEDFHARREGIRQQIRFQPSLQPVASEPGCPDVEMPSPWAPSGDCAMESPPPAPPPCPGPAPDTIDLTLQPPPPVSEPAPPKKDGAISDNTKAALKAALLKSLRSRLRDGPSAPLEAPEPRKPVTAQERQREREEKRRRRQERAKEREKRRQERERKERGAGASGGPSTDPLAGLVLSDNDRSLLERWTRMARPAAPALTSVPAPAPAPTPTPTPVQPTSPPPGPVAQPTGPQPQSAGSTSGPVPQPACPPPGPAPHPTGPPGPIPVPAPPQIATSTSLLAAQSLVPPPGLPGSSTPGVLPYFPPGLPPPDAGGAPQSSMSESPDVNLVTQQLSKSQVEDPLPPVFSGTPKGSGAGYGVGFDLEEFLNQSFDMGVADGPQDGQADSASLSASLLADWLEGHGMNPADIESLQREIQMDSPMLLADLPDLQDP
ATP-dependent translocase ABCB1 (Homo sapiens), sequence (P08183 whole entry, looked up): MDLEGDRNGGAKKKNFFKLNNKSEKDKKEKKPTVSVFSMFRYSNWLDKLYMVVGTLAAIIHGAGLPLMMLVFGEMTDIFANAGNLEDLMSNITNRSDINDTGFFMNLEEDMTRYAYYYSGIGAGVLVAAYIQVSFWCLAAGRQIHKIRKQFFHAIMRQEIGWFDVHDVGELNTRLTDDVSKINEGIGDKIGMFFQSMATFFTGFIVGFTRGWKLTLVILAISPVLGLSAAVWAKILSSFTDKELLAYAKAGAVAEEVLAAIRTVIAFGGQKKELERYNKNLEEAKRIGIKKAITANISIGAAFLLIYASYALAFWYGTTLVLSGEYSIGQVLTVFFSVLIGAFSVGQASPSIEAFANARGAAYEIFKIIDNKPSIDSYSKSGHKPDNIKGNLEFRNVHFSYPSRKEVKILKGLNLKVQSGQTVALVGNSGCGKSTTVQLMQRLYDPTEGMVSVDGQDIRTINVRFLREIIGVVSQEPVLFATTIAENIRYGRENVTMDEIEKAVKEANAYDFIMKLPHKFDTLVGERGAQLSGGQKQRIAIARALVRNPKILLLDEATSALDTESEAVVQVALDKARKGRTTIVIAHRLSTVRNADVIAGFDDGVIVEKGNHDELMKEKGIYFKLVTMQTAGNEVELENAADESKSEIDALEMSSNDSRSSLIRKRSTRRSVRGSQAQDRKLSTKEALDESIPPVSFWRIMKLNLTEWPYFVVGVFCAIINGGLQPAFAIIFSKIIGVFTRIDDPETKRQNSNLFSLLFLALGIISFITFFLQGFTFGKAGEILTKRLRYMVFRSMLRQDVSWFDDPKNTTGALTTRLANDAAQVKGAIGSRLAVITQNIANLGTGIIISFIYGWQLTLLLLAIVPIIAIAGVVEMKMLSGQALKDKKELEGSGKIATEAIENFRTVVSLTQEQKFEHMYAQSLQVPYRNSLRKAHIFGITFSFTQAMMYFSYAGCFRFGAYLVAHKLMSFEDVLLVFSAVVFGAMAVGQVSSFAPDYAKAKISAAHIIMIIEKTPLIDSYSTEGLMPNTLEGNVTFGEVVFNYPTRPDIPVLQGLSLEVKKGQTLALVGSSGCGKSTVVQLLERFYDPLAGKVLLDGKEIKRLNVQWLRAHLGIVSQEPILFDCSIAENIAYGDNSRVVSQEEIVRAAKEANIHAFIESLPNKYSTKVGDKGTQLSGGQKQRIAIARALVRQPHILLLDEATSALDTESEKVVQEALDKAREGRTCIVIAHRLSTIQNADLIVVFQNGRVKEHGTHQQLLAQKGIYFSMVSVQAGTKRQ

On to `CCCN(CCC)CCc1cccc2c1CC(=O)N2`, for which the luciferase signal in [1] is 48 AU (inactive). For the same compound, in [2], the z-score was 0.47 (inactive).

For the compound `CCN(C)C(=O)Oc1cccc([C@H](C)N(C)C)c1`, the compound was called inactive in test [3] and in test [4]. In addition, the z-score in [2] was 0.825 (inactive).

With `CCN(CC)C(=O)c1ccc(O)c(OC)c1`, the fluorescence slope change in test [5] was 53.1% (active). Also, in test [1], the luciferase signal was 52 AU (inactive). For the same compound, the z-score in test [2] was 0.21 (inactive).

The term AC50 denotes the midpoint of the concentration-response curve, whichever way the signal moves. As a reminder, the IC50 is the concentration that inhibits the measured activity by half. `COc1cccc2c1C(=O)c1c(O)c3c(c(O)c1C2=O)C[C@@](O)(C(C)=O)C[C@@H]3O[C@H]1C[C@H](N)[C@H](O)[C@H](C)O1`: the AC50 in test [3] was 0.0332 µM (active); in test [6], 0.0469 µM (active); in [7], 0.742 µM (active); in test [8] it was 0.742 µM (active); in test [9] it was 0.742 µM (active). For the same compound, the IC50 in test [10] was 3.32 µM (active). For the same compound, in test [1], the luciferase signal is 300 AU (active). Further, the z-score in [2] was -2.16 (inactive).

For the compound `CC(C)(Oc1ccc(C2CC2(Cl)Cl)cc1)C(=O)O` (stereo unspecified), the call in test [3], in test [7], in [8], in test [4], in [9] and in test [10] was inactive. The z-score in [2] was 0.695 (inactive).

Turning to `O=C1Cc2cc(CCN3CCN(c4nsc5ccccc45)CC3)c(Cl)cc2N1`, the AC50 in test [6] was 26.4 µM (active); in test [4], 23.5 µM (active). Moreover, the z-score in test [2] was -0.165 (inactive).

What is called inhibition is the change of the read-out against control, counted positive when it falls. Turning to `CN1CCN(c2c(F)cc3c(=O)c(C(=O)O)cn(CCF)c3c2F)CC1`, the call in test [3] and in test [6] was inactive. In test [2], the z-score was 0.245 (inactive). For the same compound, the inhibition is -3.54% (inactive) in test [11] (at 0.5 µM); 5.98% in test [11] (measured here: combination with BGB IC40, at 0.05 µM); 2.19% in test [11] (setting [21]); -16.1% in [11] (setting [22]); 11.6% (inactive) in test [12] (at 0.5 µM); -0.381% in test [12] (measured here: combination with BGB at IC20, at 0.5 µM). For the same compound, the inhibition is 26.4% in [12] (measured here: combination with cisplatin at IC20, at 0.5 µM); 6.76% (inactive) in test [13] (at 0.5 µM); 8.44% in [13] (measured here: combo with BGB at IC20, at 0.5 µM); 5.72% in [13] (measured here: combo with cisplatin at IC20, at 0.5 µM); 9.66% (inactive) in test [14] (at 0.5 µM); -0.955% in [14] (measured here: inhibition with BGB combination, at 0.05 µM). Moreover, the inhibition is 3.11% in test [14] (measured here: inhibition with cisplatin combination, at 0.05 µM); 7.8% (inactive) in test [15] (at 0.5 µM); 7.66% in [15] (setting [21]); -16.2% in test [15] (setting [22]); 7.04% in test [16] (BGB combination, concentration series, at 5 µM); 5.73% (inactive) in test [16] (at 0.5 µM). The inhibition was -0.678% in test [16] (cisplatin combination, concentration series, at 5 µM); 5.13% (inactive) in [17]; 2.15% in test [17] (measured here: combo with BGB IC20); 3.47% in test [17] (measured here: combo with cisplatin IC20); -2.41% (inactive) in test [18] (at 0.5 µM); -7.17% in test [18] (cisplatin combination, at 0.5 µM). Further, the inhibition in [18] (cisplatin combination, at 5 µM) is 4.75%; in test [18] (measured here: BGB IC40 combination 0.05 uM, at 0.05 µM), 34.4%; in test [18] (single agent, at 5 µM), 1.35%; in test [19] (at 0.5 µM), 18.3% (inactive); in [19] (cisplatin combo, at 5 µM), 48%; in [19] (measured here: BGB IC40 combination, at 0.05 µM) it was -3.02%. Also, the inhibition was 34.2% in test [19] (setting [21]); -5.57% in test [19] (single agent, at 5 µM); -0.47% (inactive) in test [20] (at 0.5 µM); -8.63% in test [20] (measured here: with BGB IC20 combination, at 0.5 µM); 1.43% in test [20] (measured here: with cisplatin IC20 combination, at 0.5 µM); 8.93% in test [20] (single agent, at 0.05 µM). In addition, the inhibition in [20] (single agent, at 5 µM) was found to be 2.13%.
